The whole screen tested about 2,400 compounds, of which about 750 (31%) were called active. The list shows a part of the results. Unmarked numbers belong to inactive results.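 Rule for the calls: active = median signal gain over dofetilide-blocked control wells reaching their mean plus 3 SD, so readout 1 at least 0; inactive = the rest.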

Sequence of Voltage-gated inwardly rectifying potassium channel KCNH2 (Homo sapiens) (Q12809 whole entry, looked up): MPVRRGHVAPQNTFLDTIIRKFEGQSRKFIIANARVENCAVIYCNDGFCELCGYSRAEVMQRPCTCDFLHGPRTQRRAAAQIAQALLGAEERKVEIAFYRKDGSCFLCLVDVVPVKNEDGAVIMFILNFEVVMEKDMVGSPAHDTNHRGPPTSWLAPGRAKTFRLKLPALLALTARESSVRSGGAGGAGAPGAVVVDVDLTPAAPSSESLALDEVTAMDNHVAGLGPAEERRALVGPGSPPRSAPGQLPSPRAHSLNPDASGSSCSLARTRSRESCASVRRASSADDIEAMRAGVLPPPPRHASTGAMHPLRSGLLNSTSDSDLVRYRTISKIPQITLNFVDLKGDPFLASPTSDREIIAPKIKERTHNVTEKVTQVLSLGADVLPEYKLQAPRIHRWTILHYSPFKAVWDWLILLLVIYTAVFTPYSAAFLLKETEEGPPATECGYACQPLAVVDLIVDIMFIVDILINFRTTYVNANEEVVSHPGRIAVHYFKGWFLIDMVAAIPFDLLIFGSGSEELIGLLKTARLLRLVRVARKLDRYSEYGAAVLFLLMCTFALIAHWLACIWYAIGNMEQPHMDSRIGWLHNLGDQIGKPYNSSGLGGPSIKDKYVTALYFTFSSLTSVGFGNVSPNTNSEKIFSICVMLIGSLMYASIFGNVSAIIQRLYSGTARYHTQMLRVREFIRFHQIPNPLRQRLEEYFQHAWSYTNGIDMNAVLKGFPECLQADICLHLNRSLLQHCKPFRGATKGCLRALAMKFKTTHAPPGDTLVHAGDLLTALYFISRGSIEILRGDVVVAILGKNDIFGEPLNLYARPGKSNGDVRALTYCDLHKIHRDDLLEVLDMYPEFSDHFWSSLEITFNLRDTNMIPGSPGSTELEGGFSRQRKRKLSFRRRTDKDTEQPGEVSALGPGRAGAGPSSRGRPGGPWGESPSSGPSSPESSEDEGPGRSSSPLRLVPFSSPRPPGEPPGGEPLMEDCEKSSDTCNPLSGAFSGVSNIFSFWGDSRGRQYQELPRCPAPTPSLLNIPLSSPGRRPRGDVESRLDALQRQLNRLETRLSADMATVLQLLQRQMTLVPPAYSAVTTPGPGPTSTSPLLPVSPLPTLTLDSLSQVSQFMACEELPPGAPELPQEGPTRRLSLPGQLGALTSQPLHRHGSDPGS

This assay concerns the target Voltage-gated inwardly rectifying potassium channel KCNH2 (Homo sapiens) (UniProt Q12809). Briefly: hERG protection against dofetilide inhibition, confirmation, cell-based, thallium flux, duplicate retest, dofetilide IC70 (AID 1835). Conditions: hERG cell line, FluxOR thallium flux, dofetilide-blocked; at 10 µM; stronger effect = higher value. Background: hERG is a cardiac potassium channel; its block is linked to QT prolongation.
Turning to `COC(=O)c1sc(NC(=S)NC(=O)c2ccccc2F)nc1C`, the activity increase over dofetilide control, less the hit threshold is -3%.

As for `CC(C1CC2CCC1C2)n1c(-c2cccs2)n[nH]c1=S` (configuration not stated), the activity increase over dofetilide control, less the hit threshold is -4%.

With `CCc1ccc(S(=O)(=O)NC(=S)NC2CCCCC2)cc1`, the activity increase over dofetilide control, less the hit threshold was 35% (active).

Consider `Cc1cc(C(=O)NNC(=O)c2cccs2)nn1C(C)(C)C`, for which the activity increase over dofetilide control, less the hit threshold is -1%.

Turning to `Cc1ccc(C(=O)Sc2cccccc2=O)cc1`, the activity increase over dofetilide control, less the hit threshold is 8% (active).

For the compound `COCCNC(=O)C(c1ccc(C)o1)N(Cc1ccc(OC)cc1)C(=O)Cn1nnc2ccccc21` (configuration not stated), the activity increase over dofetilide control, less the hit threshold is 4% (active).

Turning to `CCc1nnc(NS(=O)(=O)c2ccc(NC(=S)NC(=O)/C=C/c3ccc(OC)cc3)cc2)s1`, the activity increase over dofetilide control, less the hit threshold is -4%.

Turning to `COCCCNC(=O)CCc1nnc(Cc2ccc(-c3ccccc3)cc2)o1`, the activity increase over dofetilide control, less the hit threshold is -16%.

With `O=C1C(=O)N(CCN2CCOCC2)C(c2cccnc2)/C1=C(/O)c1ccc(Cl)cc1` (configuration not stated), the activity increase over dofetilide control, less the hit threshold was -8%.

As to `NC(=O)c1cccnc1Nc1cccc([N+](=O)[O-])c1`, the activity increase over dofetilide control, less the hit threshold is 10% (active).

In the case of `CCOC(=O)C(=CNc1cccc(C)n1)C(=O)OCC`, the activity increase over dofetilide control, less the hit threshold is 5% (active).

On to `CSc1nc2sc3c(c2c(=S)[nH]1)CC(C)(C)OC3`, for which the activity increase over dofetilide control, less the hit threshold was 81% (active).

As for `Cc1cc(F)ccc1NC(=O)C1CCN(C(=O)Nc2ccccc2)CC1`, the activity increase over dofetilide control, less the hit threshold was -17%.

In the case of `CSc1nc2c(c(=O)[nH]1)C(c1ccc(F)cc1)CC(=O)N2` (configuration not stated), the activity increase over dofetilide control, less the hit threshold was 18% (active).

Consider `Cc1cccc(C(=O)NC(=S)NNC(=O)c2ccc(Cl)cc2)c1`, for which the activity increase over dofetilide control, less the hit threshold was -10%.

Consider `COCC(=O)Nc1cc(C)cn(Cc2c(F)cccc2Cl)c1=O`, for which the activity increase over dofetilide control, less the hit threshold is -5%.

In the case of `COc1cccc(/C=N/n2c(SC)nnc2-c2ccccc2)c1O`, the activity increase over dofetilide control, less the hit threshold is -2%.

Consider `Nc1ccc2nc(-c3cccs3)[nH]c2c1`, for which the activity increase over dofetilide control, less the hit threshold was -10%.

On to `Cn1nnnc1SCC(=O)NC1CCCc2ccccc21` (configuration not stated), for which the activity increase over dofetilide control, less the hit threshold is -21%.

`Cc1ccc(-c2cc(-c3n[nH]c(=S)o3)c3ccccc3n2)cc1`: the activity increase over dofetilide control, less the hit threshold is 37% (active).

Consider `CC(NC(=S)NC1CCCCC1)c1ccccc1` (configuration not stated), for which the activity increase over dofetilide control, less the hit threshold was -11%.

With `CCCCOc1ccc(CC(=O)NCC(=O)O)cc1`, the activity increase over dofetilide control, less the hit threshold was -17%.

On to `Cc1ccccc1OCC(=O)NNC(=O)c1ccc2c(=O)n3c(nc2c1)CCC3`, for which the activity increase over dofetilide control, less the hit threshold is -21%.

As for `CC(C)COc1ccc(-c2nn(-c3ccccc3)cc2C(=O)Nc2nccs2)cc1`, the activity increase over dofetilide control, less the hit threshold was 20% (active).

As to `O=C(NC(=S)N1CCN(Cc2ccc3c(c2)OCO3)CC1)c1ccc(Cl)cc1`, the activity increase over dofetilide control, less the hit threshold was 21% (active).

On to `C=CCn1c(=S)[nH]c2scc(-c3cccs3)c2c1=O`, for which the activity increase over dofetilide control, less the hit threshold was 90% (active).

`O=C(Nc1cccn(Cc2c(Cl)cccc2Cl)c1=O)c1ccccc1Cl`: the activity increase over dofetilide control, less the hit threshold is -21%.

For the compound `c1ccc2c(c1)c1ccccc1n1c(-c3ccc4c(c3)OCO4)nnc21`, the activity increase over dofetilide control, less the hit threshold was 1% (active).

Turning to `CN(C)CCOC(=O)C1(c2ccccc2)CCCC1`, the activity increase over dofetilide control, less the hit threshold was -3%.

On to `C/C(=N\NC(=O)c1ccoc1C)c1cccc2ccccc12`, for which the activity increase over dofetilide control, less the hit threshold was -13%.

As for `CCn1c(=O)c(-[n+]2ccccc2)c(O)c2ccccc21`, the activity increase over dofetilide control, less the hit threshold was -15%.

Regarding `COc1ccccc1C(=O)NNC(=O)C(=O)NC1CCCCC1`, the activity increase over dofetilide control, less the hit threshold is 49% (active).

Turning to `COC(=O)c1c(NC(=O)C2CC=CCC2C(=O)O)sc(C)c1C` (configuration not stated), the activity increase over dofetilide control, less the hit threshold is -13%.

As to `COc1ccc(NC(=O)CN2C(=O)S/C(=C/c3cccn3-c3ccc(C(=O)O)cc3)C2=O)cc1`, the activity increase over dofetilide control, less the hit threshold is 94% (active).

`COc1ccc(-n2nc(C(=O)NCC(=O)NCc3ccc(F)cc3)c3ccccc3c2=O)cc1OC`: the activity increase over dofetilide control, less the hit threshold is -13%.

Consider `CCOC(=O)c1nnn(CC(=O)Nc2cccc(F)c2)c1C(=O)OCC`, for which the activity increase over dofetilide control, less the hit threshold was -1%.

For the compound `CCOC(=O)c1nc(C)n(-c2ccc(Cl)cc2)n1`, the activity increase over dofetilide control, less the hit threshold is -1%.

Turning to `O=C(O)CCCCCNc1nc(=S)[nH]c2ccccc12`, the activity increase over dofetilide control, less the hit threshold is -7%.

In the case of `CCCCOC(=O)c1ccc(NC(=S)NC(=O)c2c(Cl)cnn2C)cc1`, the activity increase over dofetilide control, less the hit threshold was -11%.

Turning to `COc1cc(NC(=O)CSc2ncnc3sc4c(c23)CCC(C)C4)c(C(=O)O)cc1OC` (configuration not stated), the activity increase over dofetilide control, less the hit threshold is 94% (active).

For the compound `CC(C)Oc1c(Cl)cc(CNC(C)(C)CO)cc1Cl`, the activity increase over dofetilide control, less the hit threshold is 1% (active).

Regarding `O=C(NC(=S)N1CCc2ccccc21)c1ccco1`, the activity increase over dofetilide control, less the hit threshold was -11%.

Take `COc1cccc(CN=c2c([N+](=O)[O-])nn(-c3ccccc3C)n2O)c1`: the activity increase over dofetilide control, less the hit threshold is -15%.

As to `CC(C)CCn1c(SCC(=O)NC2CC2)nc2cc(Cl)ccc2c1=O`, the activity increase over dofetilide control, less the hit threshold is -13%.

On to `O=C(/C=C/c1ccccc1)CC(=O)c1ccccc1O`, for which the activity increase over dofetilide control, less the hit threshold was 11% (active).

In the case of `O=C(COC(=O)c1ccc(Br)o1)NC1CCCCC1`, the activity increase over dofetilide control, less the hit threshold was -6%.

For the compound `Cc1cc(NC(=O)Cn2c(=O)n(Cc3ccccc3)c(=O)c3ccccc32)no1`, the activity increase over dofetilide control, less the hit threshold was -7%.

Consider `CCOc1cccc(/C=N/NC(=O)c2ccc3c(c2)OCCO3)c1O`, for which the activity increase over dofetilide control, less the hit threshold was -10%.

In the case of `CCc1ccc(NC(=O)C(=O)NNC(=O)c2cccc(OC)c2)cc1`, the activity increase over dofetilide control, less the hit threshold is 70% (active).

In the case of `COc1cc(C2c3c(n[nH]c3C)C(=O)N2c2ccc(C)cc2)ccc1O` (configuration not stated), the activity increase over dofetilide control, less the hit threshold was -15%.

For `O=C(O)CSCc1c(F)cccc1Cl`, the activity increase over dofetilide control, less the hit threshold is -7%.

Regarding `Cc1ccc(C(=O)NC(=S)N(C)C2CCCCC2)cc1`, the activity increase over dofetilide control, less the hit threshold was 27% (active).

`CC12CCC(C/C1=N\N=C1\NC(=O)/C(=C\c3ccc(Cl)cc3)S1)C2(C)C` (configuration not stated): the activity increase over dofetilide control, less the hit threshold was -3%.

As for `COCCCn1c(=S)[nH]c2sc3c(c2c1=O)CCCC3`, the activity increase over dofetilide control, less the hit threshold is 29% (active).

As for `O=C(N/N=C/c1ccccn1)c1cc(-c2ccc(Br)cc2)nc2ccccc12`, the activity increase over dofetilide control, less the hit threshold was -46%.

As for `CCOC(=O)c1cnc(-n2nc(C)cc2C)nc1NNc1nc(-c2ccccc2)cc(-c2ccccc2)n1`, the activity increase over dofetilide control, less the hit threshold was -12%.

In the case of `N#Cc1cccc(NC(=O)c2nc(-c3ccccc3)n(-c3ccccc3)n2)c1`, the activity increase over dofetilide control, less the hit threshold is -18%.

These data come from PubChem BioAssay AID1835 (Johns Hopkins Ion Channel Center, 2009).
